Among the data in PubChem BioAssay (NCI) are growth values, retold here.

Among the test systems are EKVX NSCLC; SN12C renal; UO-31 renal; ACHN renal; CAKI-1 renal; A498 renal; CCRF-CEM leukemia; MOLT-4 leukemia; SR leukemia; OVCAR-8 ovarian; OVCAR-5 ovarian; OVCAR-4 ovarian; SK-OV-3 ovarian; IGROV1 ovarian; OVCAR-3 ovarian; HS 578T breast; NCI/ADR-RES ovarian; T-47D breast; RPMI-8226 leukemia.
Holding throughout (test): NCI-60 one-dose screen, 48 h (100 = growth as untreated, 0 = no growth, -100 = all killed)
Conditions in all cases: 10 µM unless noted

The structures appear in SMILES notation. This is part of a sample that, as a whole, favours compounds with a hit. Of some 83,000 tested, about 20% had one in any assay.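 Cell lines were cultured in 96-well plates, exposed to a single compound concentration, and assessed for percent growth 48 hours later.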 A number with no mark means an inactive call. Active and inactive are the calls of the source. Rule for the calls: active = growth percent below 10; inactive = the rest.

As for `N/C(=N\c1nc2c(Cl)cc(Cl)cc2s1)C(Cl)(Cl)Cl`, the growth in the test on EKVX NSCLC is 13.4%; in the test on SN12C renal it was 77.9%; in the test with UO-31 renal it was 45.8%; in the test on ACHN renal, -32% (active); with CAKI-1 renal, 5.87% (active); with A498 renal it was -44.4% (active). Moreover, the growth in the test with CCRF-CEM leukemia was 83.7%; in the test with MOLT-4 leukemia, 82.8%; in the test with SR leukemia, 85.1%; with OVCAR-8 ovarian, 68.3%; in the test on OVCAR-5 ovarian, 69.5%; in the test with OVCAR-4 ovarian it was 67.9%. Besides, the growth in the test on SK-OV-3 ovarian is 83.8%; with IGROV1 ovarian, 57.8%; in the test on OVCAR-3 ovarian it was -9.72% (active); in the test with HS 578T breast, 22.1%; in the test with NCI/ADR-RES ovarian, 68.3%; in the test with T-47D breast, 32.3%.
In the case of `COc1cc(OC)c(C2SCC(=O)N2Nc2ncnc3ccccc23)cc1OC` (stereo not given), the growth in the test on EKVX NSCLC was 100%; in the test on SN12C renal, 103%; in the test with UO-31 renal, 89.7%; with ACHN renal, 106%; with CAKI-1 renal, 94%; with A498 renal, 81.8%. Moreover, the growth is 107% with CCRF-CEM leukemia; 105% in the test on MOLT-4 leukemia; 104% in the test with SR leukemia; 106% in the test with OVCAR-8 ovarian; 109% with OVCAR-5 ovarian; 103% with OVCAR-4 ovarian. The growth is 127% with SK-OV-3 ovarian; 106% in the test with IGROV1 ovarian; 119% in the test with OVCAR-3 ovarian; 112% in the test on HS 578T breast; 104% with NCI/ADR-RES ovarian; 106% with T-47D breast.
For `CS(=O)(=O)Nc1ccc(-c2nn(-c3ccc(S(C)(=O)=O)cc3)cc2/C=C/C(=O)c2ccc(NC(=O)CO[N+](=O)[O-])cc2)cc1`, the growth in the test on EKVX NSCLC was 103%; in the test on SN12C renal it was 109%; in the test with UO-31 renal, 93.9%; in the test on ACHN renal, 96.1%; in the test on CAKI-1 renal, 97.7%; in the test with A498 renal, 110%. In addition, the growth with CCRF-CEM leukemia was 111%; with OVCAR-8 ovarian, 101%; in the test with OVCAR-5 ovarian it was 103%; in the test on OVCAR-4 ovarian, 106%; with SK-OV-3 ovarian, 99.7%; in the test with IGROV1 ovarian, 105%. The growth with OVCAR-3 ovarian was 116%; in the test with HS 578T breast it was 122%; in the test with NCI/ADR-RES ovarian it was 97.3%; with T-47D breast, 102%.
Regarding `COC(=O)C(Cc1ccccc1)NS(=O)(=O)/N=C1\NC(=O)NC1=C(Cl)Cl` (stereo not given), the growth in the test on EKVX NSCLC was 104%; in the test with SN12C renal, 96.8%; with UO-31 renal it was 81.3%; with ACHN renal it was 98.1%; with CAKI-1 renal, 100%; in the test on CCRF-CEM leukemia, 37.8%. The growth in the test with MOLT-4 leukemia was 79.3%; in the test with SR leukemia, 82.9%; with OVCAR-8 ovarian, 102%; with OVCAR-5 ovarian it was 115%; in the test on OVCAR-4 ovarian, 112%; in the test on SK-OV-3 ovarian, 108%. Further, the growth with IGROV1 ovarian is 101%; in the test with OVCAR-3 ovarian, 110%; in the test with HS 578T breast, 100%; in the test on NCI/ADR-RES ovarian, 106%; in the test with T-47D breast, 68.4%.
In the case of `c1ccc(CNc2ncnc3ccc(-c4cnc5[nH]ncc5c4)cc23)cc1`, the growth in the test on EKVX NSCLC was 46.6%; in the test with SN12C renal, 56.6%; in the test on UO-31 renal, 35%; with ACHN renal, 34.5%; in the test on CAKI-1 renal, 36.3%; with A498 renal, -8.94% (active). For the same compound, the growth in the test on MOLT-4 leukemia is 34.6%; in the test with RPMI-8226 leukemia it was 60.8%; with OVCAR-8 ovarian, 71.2%; with OVCAR-5 ovarian, 61.8%; with OVCAR-4 ovarian, 79.4%; in the test on SK-OV-3 ovarian, 72.1%. The growth in the test on IGROV1 ovarian was 9.48% (active); in the test on OVCAR-3 ovarian, 67.1%; with HS 578T breast it was 45%; in the test with NCI/ADR-RES ovarian, 81.9%; in the test on T-47D breast it was 18.5%.
Take `Cc1ccc(C(=O)Nc2cccc(C(F)(F)F)c2)cc1Nc1nc(-c2cnccn2)nc2c1cnn2C`: the growth in the test on EKVX NSCLC was 77.3%; with SN12C renal it was 64.7%; in the test with UO-31 renal, 37.8%; in the test on ACHN renal, 53%; in the test with CAKI-1 renal it was 48.9%; in the test with A498 renal, 53.9%. The growth with CCRF-CEM leukemia was 78.2%; with SR leukemia, 39.5%; in the test with RPMI-8226 leukemia, 61.8%; in the test with OVCAR-8 ovarian, 77.3%; with OVCAR-5 ovarian it was 39.2%; in the test on OVCAR-4 ovarian it was 83.7%. Moreover, the growth in the test on SK-OV-3 ovarian was 97.9%; in the test with IGROV1 ovarian, 52.7%; in the test with OVCAR-3 ovarian, 97.9%; in the test on HS 578T breast, 51.2%; in the test with NCI/ADR-RES ovarian it was 75.6%; in the test on T-47D breast, 74.5%.
Consider `CCOC(=O)c1c(Nc2ccccc2)nn2c(N)c(C#N)c(-c3ccc(Cl)cc3)nc12`, for which the growth in the test on EKVX NSCLC is 68.9%; with SN12C renal, 53.1%; with UO-31 renal it was 93.8%; with ACHN renal it was 42.1%; in the test on CAKI-1 renal, 31.5%; with A498 renal it was 63.3%. Besides, the growth was 83% in the test with CCRF-CEM leukemia; 42.5% in the test with OVCAR-8 ovarian; 78.5% in the test with OVCAR-5 ovarian; 44.1% in the test on OVCAR-4 ovarian; 59.4% in the test with SK-OV-3 ovarian; 70.5% in the test on IGROV1 ovarian. Also, the growth with OVCAR-3 ovarian is 81.8%; with HS 578T breast it was 33.8%; in the test with NCI/ADR-RES ovarian, 71%; with T-47D breast it was 68.5%.
Consider `Cc1nc(-c2cc3ccccc3oc2=O)ccc1C(=O)/C=C/c1ccccn1`, for which the growth in the test with EKVX NSCLC was 84.3%; in the test with SN12C renal, 47.5%; in the test with UO-31 renal it was 58%; in the test on ACHN renal, 58.7%; with CAKI-1 renal, 60.6%; with A498 renal, 89.2%. In addition, the growth with MOLT-4 leukemia is 27.1%; in the test with SR leukemia, -12.6% (active); in the test with OVCAR-8 ovarian, 69.3%; in the test on OVCAR-5 ovarian it was 60.7%; in the test on OVCAR-4 ovarian, 85.2%; with SK-OV-3 ovarian, 116%. Also, the growth in the test on IGROV1 ovarian was 7% (active); in the test on OVCAR-3 ovarian, 46.9%; with HS 578T breast, 80.3%; with NCI/ADR-RES ovarian, 77.4%; with T-47D breast, 52.1%.
With `COc1ccc(COc2ccc(/C=C3/C(=O)Nc4cc(Cl)ccc43)cc2)cc1`, the growth in the test with EKVX NSCLC is 95.8%; in the test with SN12C renal, 94.1%; in the test with UO-31 renal, 79.4%; in the test with ACHN renal, 95.7%; in the test with CAKI-1 renal, 88.3%; in the test on A498 renal, 83.7%. Also, the growth with CCRF-CEM leukemia is 6.11% (active); in the test on MOLT-4 leukemia it was 108%; with RPMI-8226 leukemia it was 89.9%; in the test with OVCAR-8 ovarian it was 96.3%; in the test on OVCAR-5 ovarian it was 96.2%; with OVCAR-4 ovarian it was 93.5%. Besides, the growth is 107% with SK-OV-3 ovarian; 92.4% in the test with IGROV1 ovarian; 102% with OVCAR-3 ovarian; 89% in the test with HS 578T breast; 94.4% in the test on NCI/ADR-RES ovarian; 90.2% in the test on T-47D breast.
